Screens from PubChem BioAssay.
ADAM17 inh = ADAM17 inhibition, QFRET primary screen | recombinant ADAM17, EDANS/DABCYL FRET peptide cleavage | inhibition, % at 6.95 µM | 370,000 tested, 0.83% active | AID 720648;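 active means inhibition above the mean of compounds lying between control limits plus 3 SD, set per campaign, cut at about 8.5% in these data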
Target sequence (P78536 215-824 limits assumed): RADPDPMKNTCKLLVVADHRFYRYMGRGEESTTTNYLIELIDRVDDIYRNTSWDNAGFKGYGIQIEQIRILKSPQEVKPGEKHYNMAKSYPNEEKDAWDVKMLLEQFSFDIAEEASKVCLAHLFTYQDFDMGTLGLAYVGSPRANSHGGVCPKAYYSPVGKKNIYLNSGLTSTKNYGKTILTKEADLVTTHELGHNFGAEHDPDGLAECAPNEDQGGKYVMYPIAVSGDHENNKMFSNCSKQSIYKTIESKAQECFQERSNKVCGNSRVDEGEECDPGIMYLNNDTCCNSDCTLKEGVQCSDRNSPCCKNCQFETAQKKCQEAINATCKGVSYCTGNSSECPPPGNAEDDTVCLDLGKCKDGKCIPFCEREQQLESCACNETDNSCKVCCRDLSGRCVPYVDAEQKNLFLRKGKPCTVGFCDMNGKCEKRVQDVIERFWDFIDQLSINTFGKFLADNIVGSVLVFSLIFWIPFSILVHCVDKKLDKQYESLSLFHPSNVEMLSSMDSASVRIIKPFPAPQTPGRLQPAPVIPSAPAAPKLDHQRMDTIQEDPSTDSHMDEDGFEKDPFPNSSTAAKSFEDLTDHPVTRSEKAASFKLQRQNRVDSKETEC
FGF22 binding-1 = FGF22 (human) thermal shift binding. Q9HCT0. recombinant FGF22 thermal shift, SYPRO orange fluorescence; percent of sucrose octasulfate shift, DMSO zero. activity (Tm shift, normalised), % at 9.99 µM. 340,000 tested, 1.5% active. AID 651658;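 active means mean Tm shift, scaled 0 neutral to 100 positive control, at about 1.3% or above, every replicate too, limit read from the data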
rRNA inh HTS = inhibitors of bacterial rRNA selective over humanized ribosomes; E. coli WT GFP vs humanized-ribosome RFP mutants, fluorescence, 24 h; stronger effect = lower value; DMSO median 0, no signal -100; 350,000 tested, 1.6% active; AID 720706; GFP signal change (wild-type ribosome), % (no concentration beside the values);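 active means significant combined selectivity score with lowered wild-type GFP, culture density cut under 30%, mutant RFP and density less affected; inactive means any of these conditions unmet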
KLK7 zymogen act = activates the human kallikrein-7 zymogen; P49862; 370,000 tested, 0.9% active; purified proKLK7, EDANS-DABCYL substrate fluorescence; 100% is mature enzyme control, 0% vehicle; activation, % at 7 µM;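 active means activation above the mean of all tested compounds plus 3 SD, computed per campaign excluding outliers beyond control limits, cut at about 13% in these data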
ADAM10 inh = ADAM10 inhibition, QFRET primary screen; O14672; AID 720582; inhibition, % at 7 µM; recombinant ADAM10, EDANS/DABCYL FRET peptide cleavage, 3 h; 370,000 tested, 0.62% active;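 active means inhibition above a per-campaign cutoff equal to the mean of compounds falling between control-based bounds plus 3 SD, cut at about 20% in these data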
FGF22 binding-2 = binders of human FGF22 by thermal shift | shares compounds with FGF22 binding-1 | recombinant FGF22 thermal shift, SYPRO orange fluorescence | thermal shift activity, °C (ΔTm) at 38 µM | 1,000 tested, 2% active | AID 720646;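 active means fitted rise in melting shift crosses a set limit at or below the top valid dose tested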
FGF22 TSA DP = FGF22 (human) binding by thermal shift. shares compounds with FGF22 binding-1. Thermal shift assay, SYPRO orange, melting temperature shift. Tm shift (activity), % at 38 µM. 50 tested, under 10 active. AID 743017;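 active means compounds whose fitted dose curve of melting temperature shift rises past a set threshold within the tested doses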
SYPRO no-protein = shows thermal shift signal without protein, FGF22 counter-screen; AID 743019; shares compounds with FGF22 binding-1; 1,000 tested, 2% active; compound-only SYPRO orange thermal shift counter-screen, no protein; AC50, µM (series often up to 38 µM);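 active means rising signal whose fitted curve reaches the 0.54 level within the top valid dose, showing a melting point, actives reach about 13 µM in these data; inactive means the rest, including activity in the opposite direction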; further: value is where the raw curve crosses a fixed level and not half-maximal
Numbers stand for hits; n = inactive; x = no result shown. The list is not random: actives were taken first. Their share in the collection is about 3.8%.

SMILES | ADAM17 inh | FGF22 binding-1 | rRNA inh HTS | KLK7 zymogen act | ADAM10 inh | FGF22 binding-2 | SYPRO no-protein | others
O=C(CN1CCCC1)Nc1ccc(OC(F)(F)F)cc1 | n | 26.4 | n | n | n | n | n
CCCC#Cc1ccc2c(c1)O[C@@H](CN(C)C(=O)C1CCC1)[C@@H](C)CN([C@@H](C)CO)S2(=O)=O | x | n | n | x | x | x | x
C[C@@H]1CN([C@@H](C)CO)C(=O)c2ccccc2-c2ccccc2CO[C@@H]1CN(C)C(=O)C1CC1 | x | n | n | x | x | x | x
CC1=C2[C@@H](c3ccccc3)OB(O)C[C@@H]2n2c(=O)n(-c3ccccc3)c(=O)n2C1 | x | 1.3 | x | x | x | n | n
COc1ccccc1CNC(=O)C[C@H]1CC[C@@H]2[C@H](COC[C@H](O)CN2C(=O)Nc2ccc(Cl)cc2)O1 | x | 17 | n | x | x | n | n
COC(=O)C[C@H]1C[C@@H]2c3cc(NC(=O)CC4CC4)ccc3O[C@@H]2[C@H](CO)O1 | x | n | n | x | x | x | x
COC(=O)c1ccc(C2/C(=C(/O)c3ccc(OC)cc3)C(=O)C(=O)N2CC2CCCO2)cc1 (stereo unspecified) | n | x | x | n | n | x | x
CCNC(=O)C[C@H]1CC[C@@H]2[C@H](COC[C@H](O)CN2C(=O)C2CCOCC2)O1 | x | 27 | n | x | x | n | n
CC(=O)C1CCC2C3CC(O)C4=CC(=O)CCC4(C)C3C(=O)CC12C (stereo unspecified) | n | n | n | n | n | x | x
Clc1ccccc1OCc1nc(-c2ccncc2)no1 | n | x | x | n | n | x | x
CC(NC(=O)CSc1n[nH]c(N)n1)c1ccccc1 (stereo unspecified) | n | n | n | n | n | x | x
CCOC(=O)c1c(C)oc2c1c(CN1CCN(CCO)CC1)c(O)c1ccccc12 | n | n | n | n | n | x | x
Cn1c(Cc2cccs2)nnc1SCC(=O)Nc1ccc(OCc2ccccc2)cc1 | n | x | x | n | n | x | x
C[C@@H]1CN([C@@H](C)CO)C(=O)c2cc(NC(=O)c3ccccc3)ccc2O[C@@H](C)CCCCO[C@H]1CN(C)S(=O)(=O)c1cn(C)cn1 | x | x | n | x | x | x | x
O=C(Nc1cc(Cl)cc(Cl)c1)N[C@@H]1CC[C@@H](CCNS(=O)(=O)c2cccc(F)c2)O[C@H]1CO | x | 2.6 | n | x | x | n | n | FGF22 TSA DP=n
O=C(OCC(=O)c1ccc(Cl)s1)c1ccc2ccccc2n1 | n | 1.7 | n | n | n | n | n
Cc1cccc(NC(=O)c2ccc(-c3ccccc3[N+](=O)[O-])o2)c1 | n | 1.6 | -32 | n | n | n | n
Cc1ccc(-c2cnc3c(c2)C(=O)N([C@H](C)CO)C[C@@H](C)[C@@H](CN(C)C)O3)cc1 | x | n | n | x | x | x | x
COc1ccccc1NC(=O)Nc1cccc(NC(C)=O)c1 | n | 3.1 | n | n | n | n | n
CCCN1C[C@@H](C)[C@@H](OC)CN(C)C(=O)c2cc(NC(=O)COC)ccc2OC[C@H]1C | x | x | n | x | x | x | x
COc1ccc(S(=O)(=O)N(C)C[C@H]2Oc3c(NC(=O)c4cc(C)nn4C)cccc3C(=O)N([C@H](C)CO)C[C@@H]2C)cc1 | x | n | n | x | x | x | x
C[C@@H]1CCCCO[C@H](CN(C)S(=O)(=O)c2ccc(Cl)cc2)[C@@H](C)CN([C@@H](C)CO)C(=O)c2cc(NC(=O)Nc3cccc4ccccc34)ccc2O1 | x | x | n | x | x | x | x
Cc1cccc(NC(=O)Nc2ccc3c(c2)C(=O)N(C)[C@H]2CC[C@H](CC(=O)NCc4ccccc4Cl)O[C@@H]2CO3)c1 | x | x | n | x | x | x | x
CCc1ccc(N2CC(C(=O)OCC(=O)Nc3ccc(C(C)=O)cc3)CC2=O)cc1 (stereo unspecified) | n | 1.9 | n | n | n | n | n
CC(=O)N1[C@H](CO)[C@@H](c2ccccc2)C12CN(C(=O)Cc1ccccc1)C2 | x | 1.6 | n | x | x | n | n
SMILES | ADAM17 inh | FGF22 binding-1 | rRNA inh HTS | KLK7 zymogen act | ADAM10 inh | FGF22 binding-2 | SYPRO no-protein | others
COc1ccc(/C=N/Nc2ccc([N+](=O)[O-])cc2)cc1Cn1cc([N+](=O)[O-])cn1 | n | x | x | n | n | x | x
O=C(c1ccccn1)N1C[C@H]2[C@@H](c3ccccc31)[C@@H](CO)N2C(=O)c1ccccn1 | x | 11.2 | n | x | x | n | n
Cc1cc(C(=O)Nc2ccc3c(c2)C(=O)N(C)[C@@H]2CC[C@H](CC(=O)N[C@H](C)c4ccccc4)O[C@H]2CO3)no1 | x | n | n | x | x | x | x
CCC(=O)N1CC2(C1)[C@H](c1ccc(-c3ccc(C#N)cc3)cc1)[C@@H](CO)N2C(C)=O | x | n | n | x | x | x | x
O=C(Nc1ccc(F)cc1)N[C@@H]1CC[C@H](CCn2cc(-c3ccc(F)cc3)nn2)O[C@@H]1CO | x | n | n | x | x | x | x
COc1cccc(NC(=O)N2C[C@H](O)COC[C@@H]3O[C@@H](CC(=O)NC4CCC4)CC[C@H]32)c1 | x | 1.4 | n | x | x | n | n
CCC1(CC)N([O-])C(C)=C(c2ccccc2)[N+]1=O | n | x | x | n | n | x | x
COc1ccc(C(=O)N=c2sc3ccccc3n2C)cc1OC | n | 1.6 | n | n | n | n | n
CCCNC(=O)[C@@H]1[C@@H](CO)[C@@H]2Cn3c(cccc3=O)[C@H]1N2C(=O)C1CCCC1 | x | n | n | x | x | x | x
C[C@@H]1CN([C@H](C)CO)C(=O)Cc2cc(NC(=O)Nc3cccc4ccccc34)ccc2O[C@H]1CN(C)C(=O)NC1CCCCC1 | x | n | n | x | x | x | x
COCC(=O)N(C)C[C@H]1Oc2cc(C#Cc3ccccc3)ccc2S(=O)(=O)N([C@H](C)CO)C[C@H]1C | x | 6.2 | n | x | x | n | n
O=C(CSc1nc2ccccc2s1)NNC(=S)Nc1ccc(Cl)cc1 | n | n | n | n | n | x | x
COc1ccc(CN(C)C[C@H]2Oc3c(NS(C)(=O)=O)cccc3C(=O)N([C@@H](C)CO)C[C@H]2C)cc1 | x | 3.1 | n | x | x | n | n
O=C(COC(=O)c1ccc(-c2ccc([N+](=O)[O-])cc2)o1)NC(=O)NC12CC3CC(CC(C3)C1)C2 | n | n | n | n | n | x | x
O=C(N[C@H]1CC[C@H](CCn2cc(C3(O)CCCC3)nn2)O[C@@H]1CO)C1CCCCC1 | x | 1.8 | n | x | x | n | n
CC(C)[C@H]1COCc2cn(nn2)CCC[C@@H](C)C(=O)N1 | x | x | n | x | x | x | x
O=C(C[C@H]1CC[C@H]2[C@@H](COC[C@@H](O)CN2C(=O)C2CC2)O1)NCc1ccncc1 | x | 6.3 | n | x | x | n | n
C[C@@H](NC(=O)C[C@@H]1C=C[C@H](NC(=O)Nc2ccc3c(c2)OCO3)[C@@H](CO)O1)c1ccccc1 | x | n | n | x | x | x | x
Cc1c(/C=N\NC(=O)c2cccc(F)c2)cnn1C | n | 2.0 | n | n | n | n | n
NNc1nc2c(-c3ccc(Cl)cc3)nnn2c2ccccc12 | n | n | n | n | n | x | x
